Laboratory results published in PubChem BioAssay AID1159580 (chemical genetic matrix, 2015).
“And” between values parts separate entries of the source, which are not always exact repeats. Equal values may be shown once. About 2,000 (36%) of roughly 5,500 compounds were called active. Not shown: some 18% with an inconclusive outcome. Rule as the data show it: active = normalized growth mostly below about 0.91 (no sharp cut-off); inconclusive = no clear call, values can overlap the other calls; inactive = mostly above about 0.92. This is one part of the list.

Assay: chemical genetic growth profiling, strain panel (AID 1159580);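 also: tested at 20 µM; growth read once vehicle control cultures reached saturation at 30 °C; 1 = growth at the plate median or of vehicle wells; lower values mean less growth of the strain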
Conditions: S. cerevisiae deletion strains, growth OD

Measured: normalized growth

CC(N=C(NC#N)Nc1ccncc1)C(C)(C)C (configuration not stated)
inactive: locus YAL013W, strain DEP1, stronger effect = lower value 1.01 | locus YAL021C, strain ccr4, stronger effect = lower value 0.988 | locus YAL026C, strain drs2, stronger effect = lower value 0.997 | locus YAL030W, strain snc1, stronger effect = lower value 0.988 | locus YAL040C, strain CLN3, stronger effect = lower value 0.983 | locus YBL061C, strain skt5, stronger effect = lower value 0.986 | locus YBR009C, strain hhf1, stronger effect = lower value 1.01 | locus YBR021W, strain FUR4, stronger effect = lower value 1.02 | locus YBR023C, strain chs3, stronger effect = lower value 0.98 | locus YBR171W, strain sec66, stronger effect = lower value 0.958 | locus YBR229C, strain ROT2, stronger effect = lower value 1.01 | locus YBR231C, strain swc5, stronger effect = lower value 0.953 | locus YBR279W, strain paf1, stronger effect = lower value 0.994 | locus YCL011C, strain gbp2, stronger effect = lower value 0.989 | locus YCL016C, strain dcc1, stronger effect = lower value 1.02 | locus YCL029C, strain bik1, stronger effect = lower value 1.04 | locus YCL061C, strain MRC1 (second series), stronger effect = lower value 0.999 | locus YCL061C, strain MRC1, stronger effect = lower value 0.951 | locus YCL069W, strain vba3, stronger effect = lower value 0.989 | locus YCR088W, strain abp1, stronger effect = lower value 0.98 | locus YDL005C, strain med2, stronger effect = lower value 0.988 | locus YDL035C, strain GPR1, stronger effect = lower value 0.999 | locus YDL040C, strain nat1, stronger effect = lower value 0.979 | locus YDL074C, strain BRE1, stronger effect = lower value 1.05 | locus YDL101C, strain DUN1, stronger effect = lower value 1.01 | locus YDL134C, strain PPH21, stronger effect = lower value 1.01 | locus YDL185W, strain tfp1, stronger effect = lower value 1.02 | locus YDL192W, strain arf1, stronger effect = lower value 1.01 | locus YDR001C, strain nth1, stronger effect = lower value 0.963 | locus YDR069C, strain doa4, stronger effect = lower value 0.949 | locus YDR101C, strain arx1, stronger effect = lower value 1.01 | locus YDR137W, strain rgp1, stronger effect = lower value 0.97 | locus YDR150W, strain NUM1, stronger effect = lower value 1.02 and 1 | locus YDR159W, strain sac3, stronger effect = lower value 1.01 | locus YDR162C, strain NBP2, stronger effect = lower value 1.01 | locus YDR195W, strain ref2 0.895 | locus YDR297W, strain sur2, stronger effect = lower value 0.971 | locus YDR318W, strain mcm21, stronger effect = lower value 1.02 | locus YDR334W, strain swr1, stronger effect = lower value 0.949 | locus YDR335W, strain msn5, stronger effect = lower value 0.972 | locus YDR363W, strain ESC2, stronger effect = lower value 0.904 | locus YDR388W, stronger effect = lower value 1.02 | locus YDR392W, strain spt3, stronger effect = lower value 1.04 | locus YDR502C, strain sam2, stronger effect = lower value 1.01 | locus YEL003W, strain gim4, stronger effect = lower value 0.967 | locus YEL037C, strain rad23, stronger effect = lower value 0.998 | locus YEL061C, strain CIN8 (second series), stronger effect = lower value 0.974 | locus YEL061C, strain CIN8, stronger effect = lower value 1.01 | locus YER002W, strain NOP16, stronger effect = lower value 1 | locus YER015W, strain faa2, stronger effect = lower value 0.999 | locus YER016W, strain bim1, stronger effect = lower value 0.986 | locus YER110C, stronger effect = lower value 1.02 | locus YER111C, strain swi4, stronger effect = lower value 0.995 | locus YER155C, strain BEM2 (second series), stronger effect = lower value 0.929 | locus YER155C, strain BEM2, stronger effect = lower value 1 | locus YER167W, strain BCK2, stronger effect = lower value 0.996 | locus YFR010W, strain ubp6, stronger effect = lower value 0.964 | locus YGL078C, strain dbp3, stronger effect = lower value 1.01 | locus YGL086W, strain mad1, stronger effect = lower value 1 | locus YGL167C, strain pmr1, stronger effect = lower value 0.961 | locus YGL173C, strain kem1, stronger effect = lower value 0.97 | locus YGL227W, strain vid30, stronger effect = lower value 0.986 | locus YGL240W, strain doc1, stronger effect = lower value 0.945 | locus YGL248W, strain PDE1, stronger effect = lower value 1 | locus YGL253W, strain hxk2, stronger effect = lower value 1.01 | locus YGR078C, strain PAC10, stronger effect = lower value 1.04 and 0.982 | locus YGR135W, strain pre9, stronger effect = lower value 1.03 | locus YGR229C, strain SMI1, stronger effect = lower value 1.02 | locus YGR252W, strain gcn5, stronger effect = lower value 0.967 | locus YHR013C, strain ard1, stronger effect = lower value 0.985 | locus YHR027C, strain rpn1, stronger effect = lower value 0.979 | locus YHR030C, strain SLT2, stronger effect = lower value 1.01 | locus YHR079C, strain IRE1 (second series), stronger effect = lower value 1.02 | locus YHR094C, strain hxt1, stronger effect = lower value 1.02 | locus YHR129C, strain ARP1, stronger effect = lower value 1 | locus YHR142W, strain chs7, stronger effect = lower value 1.02 | locus YHR200W, strain rpn10, stronger effect = lower value 1.02 | locus YIL066C, strain RNR3, stronger effect = lower value 1.02 | locus YIL073C, strain SPO22, stronger effect = lower value 1.02 | locus YIL125W, strain kgd1, stronger effect = lower value 1.01 | locus YIR030C, strain dcg1, stronger effect = lower value 1.02 | locus YJL092W, strain hpr5, stronger effect = lower value 0.976 | locus YJL095W, strain BCK1 (second series), stronger effect = lower value 0.974 | locus YJL095W, strain BCK1, stronger effect = lower value 1.04 | locus YJL115W, strain asf1, stronger effect = lower value 0.971 | locus YJL129C, strain trk1, stronger effect = lower value 0.979 | locus YJL134W, strain LCB3, stronger effect = lower value 1.01 | locus YJL154C, strain vps35, stronger effect = lower value 0.972 | locus YJL164C, strain tpk1, stronger effect = lower value 1.03 | locus YJL166W, strain qcr8, stronger effect = lower value 0.922 | locus YJL168C, strain set2, stronger effect = lower value 1.02 | locus YJL187C, strain SWE1 (second series), stronger effect = lower value 1.03
